Results reported in PubChem BioAssay (NCI).
Compounds without any hit were thinned out: in the full panel of roughly 79,000, 15% have a hit. Rule as the data show it: active = growth inhibition above about 70%; inactive = the rest.

Assays:
[1] = NCI Yeast Anticancer Drug Screen. Data for the rad50 strain (AID 155);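 also: 0% = growth of vehicle-only cultures of the same strain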; settings: S. cerevisiae rad50 strain growth inhibition; at 50.0 µM; hits give high values
Procedure, shortened: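 A DNA repair-deficient yeast mutant serves as the test organism; compound-induced growth inhibition is calculated against vehicle-treated cells.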

[2] = NCI Yeast Anticancer Drug Screen. Data for the mec2-1 strain (AID 157); settings: S. cerevisiae mec2-1 strain, at 50.0 µM, hits give high values
Procedure, shortened: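 Yeast mec2-1 mutant treated with compound. Readout: growth inhibition vs vehicle controls.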

[3] = NCI Yeast Anticancer Drug Screen. Data for the sgs1 mgt1 strain (AID 161);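 also: 0% = growth of cultures given vehicle only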; settings: S. cerevisiae sgs1 mgt1 strain, at 50.0 µM, hits give high values
Procedure, shortened: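 Read-out: growth inhibition vs vehicle controls. Cells: mutant yeast strain deficient in DNA damage repair.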

[4] = NCI Yeast Anticancer Drug Screen. Data for the cln2 rad14 strain (AID 165);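 also: 0% = growth equal to vehicle treated cultures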; settings: S. cerevisiae cln2 rad14 strain, at 50.0 µM, hits give high values
Procedure, shortened: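 cln2 rad14 yeast strain; compound exposure; growth inhibition read vs vehicle controls.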

[5] = NCI Yeast Anticancer Drug Screen. Data for the bub3 strain (AID 167); settings: S. cerevisiae bub3 mutant strain, at 50.0 µM, hits give high values
Procedure, shortened: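 Inhibition values come from growth of compound-treated mutant yeast normalised to vehicle-treated controls.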

[6] = NCI Yeast Anticancer Drug Screen. Data for the mlh1 rad18 strain (AID 175); settings: S. cerevisiae mlh1 rad18 strain growth inhibition; at 50.0 µM; hits give high values
Procedure, shortened: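 Yeast w/ defined DNA-repair lesions; compound exposure; growth vs vehicle controls → % inhibition.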

Measured: growth inhibition

CC(=O)n1oc2ccc(Br)cc2c1=O
inactive: [1] -3.6% | [2] 1.2% | [3] -7.8% | [4] -5.4% | [5] 9.25% | [6] 9.75%

Cn1c(=O)c2c(ncn2C2C(=O)NNC2=O)n(C)c1=O
inactive: [1] -7.15% | [2] -8.45% | [3] -17.2% | [4] 2.35% | [5] 7.55% | [6] 0.9%

CCOC(=O)c1cccc(OCC)c1
inactive: [1] 6.95% | [2] 18.1% | [3] -7.65% | [4] -43% | [5] 3.5% | [6] 6.7%

COc1ccc(C(O)C(NCCO)c2ccccc2)cc1 (configuration not stated)
inactive: [1] -1.3% | [2] -19.5% | [3] 4.8% | [4] 7.15% | [5] -3.85% | [6] 7.85%

CCOC(=O)C1=C(O)c2c(OC)ccc(OC)c2C(=O)C1=O
inactive: [1] -23.6% | [2] -43.5% | [3] -22.2% | [4] 3.65% | [5] -16% | [6] -30%

Cc1ccc(CC(=S)N2CCOCC2)cc1
inactive: [1] 19.8% | [2] 24.2% | [3] 10.8% | [4] 10.9% | [5] 25.2% | [6] 16.6%

CCOc1ccc(N=Nc2ccc3oc(=O)c(/C(C)=N/NC(=O)CC(=O)Nc4cccc(OC)c4)cc3c2)cc1
inactive: [1] 44.5% | [2] 36% | [3] 25.2% | [4] -17.3% | [5] -5% | [6] 44.1%

CC(=O)OCCOC(C)=O
inactive: [1] 15.2% | [2] 4.35% | [3] -5.1% | [4] 19.9% | [5] 21.3% | [6] 1.45%

CC(=O)CC(=O)NC1CCCC1
inactive: [1] -25.8% | [2] -38.6% | [3] -33% | [4] -3.5% | [5] -50% | [6] -13.9%

CC(=O)NC(c1ccccc1)c1c(O)ccc2ccccc12 (configuration not stated)
inactive: [1] 26.6% | [2] -2.8% | [3] 10.8% | [4] -33.2% | [5] -2.5% | [6] -5.25%

Cc1ccccc1I
inactive: [1] -15.2% | [2] -32.3% | [3] -3.2% | [4] 9% | [5] 0.5% | [6] 9.2%

Cc1ccccc1NN
inactive: [1] 29.1% | [2] 7.05% | [3] -2.3% | [4] -2.6% | [5] 4% | [6] 7.6%

O=c1cc(CCl)nc2c3ncn(C4OC(CO)C(O)C4O)c3ncn12 (configuration not stated)
inactive: [1] -11.8% | [2] -16.5% | [3] -0.25% | [4] -5.95% | [5] -8.15% | [6] -0.55%

O=C(O)CN1C(=O)NC(C2CC2)(C2CC2)C1=O
inactive: [1] -3.15% | [2] -7.15% | [3] -12.8% | [4] -23.2% | [5] 8.85% | [6] 6.6%

CC1(C)CC2=C(SC3C=CC=CC3N2)C(=O)C1C(=O)C(N)=O (configuration not stated)
inactive: [1] -34.7% | [2] -15% | [3] -5.05% | [4] -3.65% | [5] -23.1% | [6] -33.8%

O=[N+]([O-])c1ccc(-c2cc3ccccn3c2)cc1
inactive: [1] -5.1% | [2] -46.2% | [3] -9.7% | [4] -11.8% | [5] 11.8% | [6] -18.1%

[Cl][Sn]1([Cl])[CH2]CCCCCCCCCC[CH2][Sn]([Cl])([Cl])[CH2]CCCCCCCCCC[CH2]1
inactive: [1] -12.9% | [2] 1.2% | [3] 9.65% | [4] -12.7% | [5] -13.6% | [6] -25.5%

CCCC(C)OS(=O)(=O)c1ccc(C)cc1 (configuration not stated)
inactive: [1] 13% | [2] -6.55% | [3] 0.75% | [4] -36.5% | [5] 8.85% | [6] 5.05%

COc1cc(NS(=O)(=O)c2ccccc2)ccc1C
inactive: [1] 27.6% | [2] -20.3% | [3] 14.7% | [4] 12.3% | [5] 22.4% | [6] 24.9%

CN(C)c1ccc(/C=C(\C#N)c2nc(-c3cc4ccccc4oc3=O)cs2)cc1
inactive: [1] -2.45% | [2] -13.6% | [3] -23% | [4] -4.3% | [5] -35.7% | [6] -63.2%

OCCc1cc2ccccc2c2ccccc12
inactive: [1] -3.55% | [2] 6.75% | [3] -4.8% | [4] -11.9% | [5] -15.9% | [6] -12.9%

Clc1ccccc1N=NNc1ccccc1Cl
inactive: [1] 15.8% | [2] -2.4% | [3] 7.05% | [4] -29.5% | [5] 6.35% | [6] 6.75%

CCOC(=O)Nc1nc2c(s1)c([N+](=O)[O-])cn2C
inactive: [1] 11.6% | [2] 7% | [3] 17.1% | [4] 2.45% | [5] 4.6% | [6] 20.6%

C=CCOC(=O)CCC(C#N)(C#N)CCC(=O)OCC=C
inactive: [1] -9.55% | [2] -7.1% | [3] -0.4% | [4] -25.8% | [5] 50.5% | [6] 15.3%

O=C1OC(c2ccccc2)=N/C1=C\c1cccc(F)c1
inactive: [1] -18.4% | [2] -18.2% | [3] -23.1% | [4] -6.95% | [5] -16.1% | [6] 6.25%

O=C(O)/C=C\C(Cl)(Cl)Cl
inactive: [1] -6.35% | [2] -6.6% | [3] -6.7% | [4] 4.15% | [5] -41% | [6] -13.4%

C=C1CC(Cn2cc(C)c(=O)[nH]c2=O)(c2ccc(-c3ccccc3)cc2)OC1=O (configuration not stated)
inactive: [1] 8.9% | [2] -5.35% | [3] 38.6% | [4] 37.7% | [5] 29.5% | [6] 47.1%

Nc1nc(Sc2ccc([N+](=O)[O-])c3nonc23)c2[nH]cnc2n1
inactive: [1] 17.1% | [2] 7.25% | [3] -20.4% | [4] 17.2% | [5] 29.1% | [6] 34.6%

O=S(=O)(O)c1ccc(-c2nc3ccccc3[nH]2)cc1
inactive: [1] 1.6% | [2] 8.5% | [3] 4.65% | [4] 6% | [5] 28.2% | [6] -18.9%

O=C1c2cc(O)c(O)cc2O[C@H](c2ccc(O)c(O)c2)[C@H]1O
inactive: [1] 2.15% | [2] -35.1% | [3] 11.8% | [4] 16.2% | [5] -8.7% | [6] -46.7%

CCOC(=O)N1C2C=C(C)C(ON2C(=O)c2ccccc2)C2C(C)C(=O)N21 (configuration not stated)
inactive: [1] -3.8% | [2] -10.7% | [3] -5.8% | [4] 18.1% | [5] -17.5% | [6] -13.4%

CSCCOC(=O)C1C2CCC(O2)C1C(=O)O (configuration not stated)
inactive: [1] 11.1% | [2] 10.6% | [3] 1.55% | [4] 9.25% | [5] -0.6% | [6] 17.6%

O=c1c(O)c(-c2ccccc2)oc2cc(O)cc(O)c12
inactive: [1] 24.5% | [2] 4.4% | [3] 40.9% | [4] 25.8% | [5] 27.4% | [6] 28.7%

Cc1cccc(NC(=O)CCl)c1C
inactive: [1] -18.1% | [2] -37.6% | [3] -7.65% | [4] 11.8% | [5] -21.9% | [6] -3.7%

CCCCCCCCCC(=O)OCC1OC(n2cc(F)c(=O)[nH]c2=O)C(N)C(OC(=O)CCCCCCCCC)C1O (configuration not stated)
inactive: [1] 42.8% | [2] 5.6% | [3] 17.1% | [4] 57.6% | [5] 8.85% | [6] 8.15%

COc1ccc(C(=O)c2cccc(C(=O)c3ccc(OC)cc3)c2)cc1
inactive: [1] -13.1% | [2] -19.4% | [3] -3.5% | [4] -0.9% | [5] -13.5% | [6] -4.15%

CCCCCCC1(/C=C/c2ccc(Cl)c(Cl)c2)OCCCO1
inactive: [1] 6.15% | [2] 12.2% | [3] 12.6% | [4] -1.55% | [5] 3.2% | [6] 8.1%

Nc1ccc(COCCOCc2ccc(N)cc2)cc1
inactive: [1] -4.35% | [2] 1.7% | [3] -4.25% | [4] -5.6% | [5] 2.8% | [6] 17.4%

COc1cccc(C(=O)NNC(=O)c2cccc(OC)c2)c1
inactive: [1] -1.5% | [2] -15.9% | [3] -9.35% | [4] 9.55% | [5] -1.9% | [6] -1.85%

O=C(CCCn1ccnc1[N+](=O)[O-])NCCn1cnc([N+](=O)[O-])c1
inactive: [1] 8.9% | [2] 29.6% | [3] 5.2% | [4] 5.75% | [5] -9.4% | [6] 61%

CC1(C)OCN(c2ccc(Cl)cc2)Cn2c1nc1ccccc12
inactive: [1] -6.65% | [2] 8.2% | [3] -22.8% | [4] 2.5% | [5] -25.9% | [6] -9.25%

COc1ccc(C(C#N)C(=O)C(=O)Nc2ccc(C)cc2C)cc1OC (configuration not stated)
inactive: [1] -30.6% | [2] 19.6% | [3] 42% | [4] -22.9% | [5] 48.2% | [6] 28.8%
